# Bioassay records deposited in PubChem by National Center for Advancing Translational Sciences (NCATS).
# PNC assembly inh: inhibitors of perinucleolar compartment assembly; PC3M PTB-GFP, PNC prevalence imaging, 16 h; active compounds read low; 140,000 compounds, 3.1% hits; activity change (PNC), negative = inhibition, % at 10 µM;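 active = readout at or below -70, meaning at least 70% loss of cells showing the perinucleolar compartment, a nuclear body marking cancer cells; inconclusive = readout between -30 and a set limit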
#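 PC3M cells stably expressing PTB-GFP, 750–1000 cells/well, treated 16 h at 37 °C with compound (23 nl of library stock), in duplicate. After paraformaldehyde fixation and Hoechst stain, imaged at 20x; PNC prevalence scored by image analysis.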
# ALDH1A1 inh: ALDH1A1 (human) enzyme inhibition; P00352; Purified ALDH1A1, NADH fluorescence, propionaldehyde substrate; Potency, µM (titrated, usually from 75.3 µM), actives largely listed as inhibitors; 220,000 compounds, 7.3% hits; AID 1030; active = well fitted inhibition curve with a large enough effect, not every such curve was filed as active; inconclusive = small, poorly fitted or top-dose-only effect, or another doubt; inactive = no such curve, though single readings can be large or run the other way
# GLA inh pH 4.5: inhibitors of human alpha-galactosidase A at pH 4.5; P06280; purified enzyme, 4-MU-alpha-Gal fluorescence, pH 4.5; activity change, negative = inhibition, % at 105 µM; 230,000 tested, under 10 active
# GLA spleen mod: alpha-galactosidase A (human) modulation; AID 2107; Potency, µM (series often up to 80 µM), most hits filed as inhibitors; P06280; human spleen homogenate, 4MU-alpha-Gal fluorescence, 40 min; 240,000 compounds, 0.008% hits
# Target sequence (P06280 32-429 limits assumed): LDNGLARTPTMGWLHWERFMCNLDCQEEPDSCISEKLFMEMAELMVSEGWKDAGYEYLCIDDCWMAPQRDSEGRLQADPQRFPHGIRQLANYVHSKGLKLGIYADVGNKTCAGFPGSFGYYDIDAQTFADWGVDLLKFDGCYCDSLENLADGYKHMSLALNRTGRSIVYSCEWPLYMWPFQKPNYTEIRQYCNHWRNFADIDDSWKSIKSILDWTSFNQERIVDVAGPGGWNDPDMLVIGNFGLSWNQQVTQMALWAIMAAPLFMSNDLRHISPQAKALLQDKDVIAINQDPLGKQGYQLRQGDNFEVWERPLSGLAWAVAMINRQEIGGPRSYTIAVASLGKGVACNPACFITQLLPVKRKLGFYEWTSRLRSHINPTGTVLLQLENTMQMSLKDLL
#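 Spleen homogenate 1 ug + cpd (titration) + 4-MU-alpha-D-galactopyranoside 1 mM; 37C 40 min; 50 mM citrate/phosphate pH 5.0, 0.01% Tween-20; stop pH 10; fluorescence 365/440; AC50 via Hill.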
# 12-hLO inh: 12-hLO (ALOX12) enzyme inhibition | P18054 | purified 12-hLO, xylenol orange hydroperoxide absorbance | Potency, µM (titrated, usually from 57.1 µM), hits mostly inhibitors | 150,000 compounds, 0.12% hits | AID 1452; also: nearly all actives have a fitted effect of over 55% in size
#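 Purified human 12hLO (150 nM final) was preincubated with compounds for 15 min at room temperature in 25 mM Hepes pH 7.0, 0.01% Triton X-100, then reacted with 40 uM arachidonic acid for 30 min. Hydroperoxide was detected with ferrous iron/xylenol orange.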
# HPGD inh: HPGD (human) dehydrogenase inhibition; purified HPGD, NADH fluorescence kinetic, PGE2 substrate; Potency, µM, usual class: inhibitors; 150,000 compounds, 4.3% hits; active = well fitted inhibition curve with a large enough effect, not every such curve was filed as active; inconclusive = small, poorly fitted or top-dose-only effect, or another doubt; inactive = no such curve, though single readings can be large or run the other way
# Target sequence (P15428 whole entry, looked up): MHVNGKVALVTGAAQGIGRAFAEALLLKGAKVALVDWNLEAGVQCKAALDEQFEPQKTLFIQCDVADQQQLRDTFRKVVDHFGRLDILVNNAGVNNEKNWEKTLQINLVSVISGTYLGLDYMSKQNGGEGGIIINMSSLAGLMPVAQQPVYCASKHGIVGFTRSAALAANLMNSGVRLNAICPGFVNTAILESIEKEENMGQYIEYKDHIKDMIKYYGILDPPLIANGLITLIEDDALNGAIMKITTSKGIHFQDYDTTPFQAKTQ
#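 20 nM HPGD preincubated 15 min at room temperature with compound in 50 mM Tris-HCl pH 8, 0.01% Tween 20. Started with 1 mM NAD+ and 30 uM prostaglandin E2; NADH fluorescence (360/450 nm) read 5 times over 30-s intervals, last minus first.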
# Hits are given with their value; n = inactive; u = inconclusive; x = no result shown; ! = a repeat was not active; [ ] = remark or other dose. A selection: hits, their analogues and other compounds. The true share with any hit is near 10%. Unless noted, calls follow the shape of the dose curve; as a rule, active = well fitted curve in the direction sought with a large enough effect; inconclusive = small, poorly fitted or top-dose-only effect, or another doubt; inactive = no such curve, though single readings can be large; an effect the other way counts as inactive or inconclusive.
SMILES,PNC assembly inh,ALDH1A1 inh,GLA inh pH 4.5,GLA spleen mod,12-hLO inh,HPGD inh
COc1ccc(OC)c(NC(=O)CSc2ncnc3c2cnn3-c2ccccc2Cl)c1,u,16µM,n,n,n,n
COC(=O)CN1C(=O)N/C(=C/c2ccc(C)o2)C1=O,x,18µM,n,n,x,x
O=C1NC(=Nc2ccccc2)/C(=C/c2ccco2)S1,n,u,n,n,n,n
NC(=O)c1cc[n+](CC2=C(C(=O)O)N3C(=O)[C@@H](NC(=O)[C@H](c4ccccc4)S(=O)(=O)[O-])[C@@H]3SC2)cc1,x,n,n,n,n,n
CCn1c(SCC(=O)O)nnc1-c1ccccc1,-95.8,n,n,n,n,n
CCOc1ccc(C(C)=O)cc1COC(=O)C1=COCCO1,n,14µM,n,n,n,n
CCC(=O)OC1C2CC3=C4CC(=O)OC(c5ccoc5)[C@]4(C)CCC3[C@@](C)(C2=O)C(CC(=O)OC)C1(C)C (some centres not stated),x,n,n,n,n,n
CC=CC1=C(C(=O)O)N2C(=O)[C@H](NC(=O)[C@H](N)c3ccc(O)cc3)[C@@H]2SC1,x,u,n,n,n[0.00818 µM],n
CC(=O)c1c(C)[nH]c(C(=O)COC(=O)CCCOc2ccccc2)c1C,x,n,n,n,x,x
O=C1C(C2=C(O)c3ccccc3C2=O)=Nc2ccccc21,n,1.26µM,n,n,n,n
CCCCNC(=S)N(C)/N=C/c1ccc(OCc2ccc(C(=O)OC)cc2)c(OC)c1,u,n,n,n,n,n
S=C(c1ccc(-c2cc(Cl)ccc2Cl)o1)N1CCCCC1,u,n,n,n,n,7.9µM
Cc1cc(=O)oc2cc(Oc3ccc([N+](=O)[O-])cc3[N+](=O)[O-])ccc12,u,u,n,u,n,n
CN(C)CCC(=O)c1ccc(F)cc1,x,x,n,n,x,x
COc1ccc2nc(Nc3nc(C)c(C(C)=O)s3)sc2c1,n,u,n,n,n,u
CC(=O)C(=Cc1cc(C)n(-c2ccccc2)c1C)C(C)=O,x,u,n,n,x,x
Cc1cccc(C)c1NC(=O)C[N+](C)(C)C,x,n,n,n,n,n
CC(/C=N/NC(=O)CSc1nc2ccccc2n1C)=C\c1ccco1,n,13µM,n,n,n,n
O=C(O)c1cccc(/C=C2/C[C@@H]3[C@@H](/C=C/[C@@H](O)C4CCCCC4)[C@H](O)C[C@@H]3O2)c1,x,x,x,n,x,x
CCn1cnc2sc(-c3ccccc3)cc2c1=O,n,14µM,n,n,n,n
COc1ccc(NC(=O)CSc2cc(C)ccc2C)cn1,x,u,n,n,x,x
CCn1c(/C(C#N)=N/O)nc2ccccc21,u,20µM,n,n,n,35µM
CC(=O)Nc1nc(C)c(-c2csc(Nc3ccc(O)cc3)n2)s1,n,25µM,n,n,n,n
CN(C)c1ncc2nc(CCc3ccccc3)c(=O)n(Cc3ccc(F)cc3)c2n1,x,u,x,n,n,n
N#CC1=C(N)NC(SCc2ccccc2)=C(C#N)C12CCCC2,-113,25µM,n,n,n,u
SMILES,PNC assembly inh,ALDH1A1 inh,GLA inh pH 4.5,GLA spleen mod,12-hLO inh,HPGD inh
CCCC(=O)NCCc1c2n(c3ccc(OC)cc13)CCCc1ccccc1-2,x,u,n,n,n,u
CCOC(=O)CN(Cc1ccccc1)S(=O)(=O)c1ccc(NC(C)=O)cc1,u,5.62µM,n,n,n,n
CO[C@H]1COC(=O)[C@H]2CCCN2C(=O)[C@@H](C)COC(=O)C/C=C\[C@@H]1C,x,n[13.5 µM],x,n[17.5 µM],x,x
CC(C)[C@@H](CC(=O)N[C@@H]1CCCC[C@H]1C(=O)N[C@H](CC(=O)N[C@@H](CCC(=O)O)CC(=O)O)Cc1c[nH]c2ccccc12)NC(=O)C[C@H](Cc1c[nH]c2ccccc12)NC(=O)[C@@H]1CCCC[C@H]1N,x,n,n,n,n,n
Cc1ccc(S(=O)(=O)/C(C#N)=C/c2c(N3CCCCC3)nc3ccccn3c2=O)cc1,x,x,n,n,x,x
CS(=O)(=O)c1[nH]nc(-c2cccc(Cl)c2)c1C#N,x,x,n,n,x,x
O=C(O)CCN1C(=O)c2ccc(NC(=O)CSc3ccccc3)cc2C1=O,n,u,n,n,n,20µM
O=C(Cc1noc2ccccc12)NNC(=S)Nc1ccc(Cl)cc1,x,25µM,n,n,x,x
O=C1N(Cc2cccc(Cl)c2)C[C@@H]2C[C@@H](c3cccn3-c3cccnc3)N3CCC[C@@]123,x,7.1µM,n,n,x,x
CCCCCCOc1ccc(C(CC(N)=O)C(=O)O)cc1 (configuration not stated),x,n,n,n,x,x
CC(C)CC(=O)Nc1ccc(Nc2ccccc2)cc1,-100,n,n,n,n,11µM
CCC(=O)N(CC(=O)Nc1sc(C)c(C)c1C(N)=O)C1CCCCC1,u,u,n,n,n,n
C#C[C@@]1(O)CCC2C3CCc4cc(O)ccc4C3CC[C@@]21C (some centres not stated),x,n,n,n,n,n
Oc1c(C(Nc2nccs2)c2ccc(C(F)(F)F)cc2)ccc2cccnc12 (configuration not stated),x,n,n,n,x,x
COCCNC(=O)[C@H](C)[C@H]1C[C@]1(C)[C@H](NC(=O)OCc1ccccc1)c1ccccc1,n,28µM!,n,n,n,n
Cc1ccccc1C#N,x,n,x,n,n,n
COc1ccccc1OCCC(=O)OCC(=O)Nc1cc(S(=O)(=O)N(C)C)ccc1Cl,x,3.2µM,n,n,x,x
O=C(CCCn1c(=O)[nH]c2ccc(Br)cc2c1=O)NCc1ccc(Cl)cc1,x,n,n,n,x,x
O=C(c1ccc(CN2CCc3ccccc3C2)cc1)N1CCc2ccccc2C1,n,n,n,n,n,3.16µM
CCN(CC)S(=O)(=O)c1ccc(NC2=NS(=O)(=O)c3ccccc32)cc1,n,u,n,n,n,n
Cc1nnc(SCC(=O)NC23CC4CC(CC(C4)C2)C3)s1,x,u,n,n,x,x
Cc1ccc(N2C(=O)c3sc4nnc(C)c(=O)n4c3C2=O)cc1,n,18µM,n,n,n,n
CCN1C(=O)C(CC(=O)Nc2ccc(OC)cc2)N(CCCN2CCN(c3ccc(F)cc3)CC2)C1=S (configuration not stated),x,n,n,n,x,x
CC(C)Oc1ccc(/C(O)=C2/C(=O)C(=O)N(CCN3CCOCC3)C2c2ccccc2)cc1 (configuration not stated),n,22µM,n,n,n,n
COC(=O)c1cc(NC(=O)c2ccc(Cn3cc(Cl)cn3)o2)cc(C(=O)OC)c1,n,n,n,n,n,1.26µM
CCOc1ccccc1/C=N/OCC(=O)NCc1ccc(F)cc1,x,n,n,n,x,x
COc1ccc(CN(C(=O)c2nsc(Cl)c2Cl)C(C(=O)NC2CCCC2)c2ccc(C)cc2)cc1 (configuration not stated),n,13µM,n,n,n,n
Cc1cccc(C)c1NC(=O)C(NC(=O)CN1C(=O)c2ccccc2C1=O)c1ccccc1 (configuration not stated),n,n,n,n,n,n
COc1ccc(N(CC(=O)NCc2ccccc2OC)S(=O)(=O)c2ccccc2[N+](=O)[O-])c(OC)c1,x,u,n,n,x,x
Cc1nn(-c2ccccc2)c(N)c1Sc1ccccc1[N+](=O)[O-],n,u,n,n,n,n
